# Measured values published in PubChem BioAssay (NCATS).
# Results filed as inconclusive are left out. A call without a number means that no potency is given here. Calls of active or inactive are those of the source. The call rests on the fitted dose curve; in most records, active means well fitted curve in the direction sought with a large enough effect; inconclusive means small, poorly fitted or top-dose-only effect, or another doubt; inactive means no such curve, though single readings can be large; an effect the other way counts as inactive or inconclusive.
# How the values were obtained:
# [1] = Confirmation and Secondary Assay for Modulators of Hemoglobin Beta Chain Splicing at IVS2 654 locus (AID 910);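 further: HeLa cells stably carrying EGFP split by mutant beta-globin IVS2-654 intron; per-well total GFP intensity by laser scanning cytometry after 2-day treatment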
# Summary of the method: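 Readout: per-well total peak green fluorescence (488 nm ex, 500–520 nm em) from objects 5–250 µm, reflecting correct splicing of an EGFP-654 reporter. Compounds were applied for 2 days at 37 °C to overnight-plated HeLa EGFP-654 cells; controls were DMSO and 500 nM IVS2-654 PNA.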
# [2] = biological target: Cytochrome P450 3A4 (Homo sapiens) (UniProt P08684); test: qHTS Assay for Inhibitors and Substrates of Cytochrome P450 3A4 (AID 884); further: series mostly up to about 57 µM; nearly all actives have a fitted effect of over 50% in size
# Cytochrome P450 3A4 (Homo sapiens), sequence (P08684 whole entry, looked up): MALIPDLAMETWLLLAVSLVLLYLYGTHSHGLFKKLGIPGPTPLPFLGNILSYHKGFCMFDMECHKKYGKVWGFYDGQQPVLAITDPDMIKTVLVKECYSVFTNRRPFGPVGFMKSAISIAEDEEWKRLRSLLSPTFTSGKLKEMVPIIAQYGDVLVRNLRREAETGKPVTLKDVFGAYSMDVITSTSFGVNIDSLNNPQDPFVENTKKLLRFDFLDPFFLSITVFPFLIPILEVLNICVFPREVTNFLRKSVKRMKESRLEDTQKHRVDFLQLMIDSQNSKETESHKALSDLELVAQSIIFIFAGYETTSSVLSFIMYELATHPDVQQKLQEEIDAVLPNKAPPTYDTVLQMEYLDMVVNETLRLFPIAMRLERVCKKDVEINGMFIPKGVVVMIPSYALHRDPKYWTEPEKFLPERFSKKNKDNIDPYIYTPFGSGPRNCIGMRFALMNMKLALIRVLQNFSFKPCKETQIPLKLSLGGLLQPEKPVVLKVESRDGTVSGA
# Summary of the method: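 Luminescent readout of luciferin produced by CYP3A4 (20 nM) dealkylation of Luciferin-PPXE, 25 uM (its KM). NADPH-driven reaction ran 60 min at RT after 10 min compound preincubation; data scaled to 57 uM ketoconazole as 100% inhibition.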
# [3] = biological target: Cytochrome P450 2C9 (Homo sapiens) (UniProt P11712); test: qHTS Assay for Inhibitors and Substrates of Cytochrome P450 2C9 (AID 883); further: potency means the concentration at half of the fitted maximal effect; nearly all actives have a fitted effect of over 60% in size
# Cytochrome P450 2C9 (Homo sapiens), sequence (P11712 whole entry, looked up): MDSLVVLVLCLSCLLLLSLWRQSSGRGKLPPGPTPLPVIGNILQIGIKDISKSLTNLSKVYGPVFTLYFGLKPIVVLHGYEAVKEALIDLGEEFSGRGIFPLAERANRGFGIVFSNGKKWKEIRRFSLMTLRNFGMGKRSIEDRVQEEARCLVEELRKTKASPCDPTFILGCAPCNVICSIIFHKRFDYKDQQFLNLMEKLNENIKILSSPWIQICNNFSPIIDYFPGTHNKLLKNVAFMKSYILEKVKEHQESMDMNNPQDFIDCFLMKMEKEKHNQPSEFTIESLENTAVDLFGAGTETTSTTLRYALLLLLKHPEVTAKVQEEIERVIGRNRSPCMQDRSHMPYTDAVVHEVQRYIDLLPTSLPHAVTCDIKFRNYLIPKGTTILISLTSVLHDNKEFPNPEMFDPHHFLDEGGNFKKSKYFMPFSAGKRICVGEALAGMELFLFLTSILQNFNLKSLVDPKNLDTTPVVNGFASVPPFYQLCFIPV
# Summary of the method: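 Luminescent read-out of deoxyluciferin hydroxylation, normalized to 57uM sulphaphenazole (AC100). Reaction: 10nM enzyme, 100uM Luciferin-H (equal to KM), 25mM KPO4, 10 min compound preincubation, then 60 min with NADPH regeneration, both at 37C.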
# [4] = biological target: Cytochrome P450 3A4 (Homo sapiens) (UniProt P08684); test: qHTS Assay for Activators of Cytochrome P450 3A4 (AID 885); further: nearly all actives have a fitted effect of over 65% in size
# Summary of the method: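 Using 20nM recombinant human CYP3A4 in potassium phosphate (200mM), substrate Luciferin-PPXE at 25uM, luminescent luciferin detection followed a 60-min RT NADPH reaction; data scaled to 57 uM ketoconazole.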
# [5] = biological target: Cytochrome P450 2D6 (Homo sapiens) (UniProt P10635); test: qHTS Assay for Inhibitors and Substrates of Cytochrome P450 2D6 (AID 891); further: potency means the concentration at half of the fitted maximal effect; nearly all actives have a fitted effect of over 60% in size
# Cytochrome P450 2D6 (Homo sapiens), sequence (P10635 whole entry, looked up): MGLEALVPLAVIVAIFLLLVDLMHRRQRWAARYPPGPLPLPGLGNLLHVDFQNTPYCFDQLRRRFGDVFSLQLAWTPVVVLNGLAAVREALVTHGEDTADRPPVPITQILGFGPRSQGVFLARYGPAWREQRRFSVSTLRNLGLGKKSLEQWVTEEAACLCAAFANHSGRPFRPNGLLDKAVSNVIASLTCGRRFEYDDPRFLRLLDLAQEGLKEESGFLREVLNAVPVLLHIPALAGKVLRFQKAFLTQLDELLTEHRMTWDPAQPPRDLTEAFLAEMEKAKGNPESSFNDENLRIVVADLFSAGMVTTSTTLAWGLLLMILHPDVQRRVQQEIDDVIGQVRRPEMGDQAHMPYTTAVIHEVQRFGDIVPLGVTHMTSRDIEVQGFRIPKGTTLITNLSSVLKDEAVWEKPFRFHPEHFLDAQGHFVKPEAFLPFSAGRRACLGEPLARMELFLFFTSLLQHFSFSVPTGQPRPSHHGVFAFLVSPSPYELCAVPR
# Summary of the method: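 Luminescent read-out of luciferin formed by 5 nM human CYP2D6 demethylating 30 uM Luciferin-ME EGE (Km level) over 60 min at room temperature after NADPH regeneration addition. Data normalized to full inhibition by 1.43 uM quinidine.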
# [6] = biological target: Cytochrome P450 2C19 (Homo sapiens) (UniProt P33261); test: qHTS Assay for Inhibitors and Substrates of Cytochrome P450 2C19 (AID 899); further: potency means the concentration at half of the fitted maximal effect; nearly all actives have a fitted effect of over 60% in size
# Cytochrome P450 2C19 (Homo sapiens), sequence (P33261 whole entry, looked up): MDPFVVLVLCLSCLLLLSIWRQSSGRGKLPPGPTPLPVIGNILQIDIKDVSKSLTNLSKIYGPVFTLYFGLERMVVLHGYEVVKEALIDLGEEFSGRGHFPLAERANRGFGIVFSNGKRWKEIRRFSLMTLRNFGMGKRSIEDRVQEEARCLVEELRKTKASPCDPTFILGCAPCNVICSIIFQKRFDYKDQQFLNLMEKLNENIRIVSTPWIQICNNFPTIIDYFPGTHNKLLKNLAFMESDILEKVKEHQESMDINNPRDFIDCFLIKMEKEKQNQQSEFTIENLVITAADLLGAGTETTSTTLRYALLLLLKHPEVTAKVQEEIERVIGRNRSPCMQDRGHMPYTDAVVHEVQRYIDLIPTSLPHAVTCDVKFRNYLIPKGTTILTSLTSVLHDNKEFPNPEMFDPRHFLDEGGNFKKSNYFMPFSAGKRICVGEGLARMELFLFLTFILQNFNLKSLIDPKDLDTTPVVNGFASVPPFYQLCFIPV
# Summary of the method: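 Luminescence readout of luciferin formed from 10uM Luciferin-H EGE (KM level) by 5 nM CYP2C19 in 50mM KPO4. 60 min NADPH-driven reaction at 37C after 10 min compound preincubation; data scaled to 57uM ketoconazole inhibition.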
structure (smiles),measurement,setting,value
CCC(=O)c1c(O)cc(O)cc1O,outcome,[1],inactive
CO/N=C1\CN(c2nc3c(cc2F)c(=O)c(C(=O)O)cn3C2CC2)CC1CN (stereo not drawn),Potency,[2],inactive
same,outcome,[1],inactive
CCCCC1=NC2(CCCC2)C(=O)N1Cc1ccc(-c2ccccc2-c2nn[nH]n2)cc1,outcome,[1],inactive
CCOc1ccc2nc3cc(N)ccc3c(N)c2c1,Potency,[2],inactive
same,outcome,[1],inactive
CCN(CCCCOC(=O)c1ccc(OC)c(OC)c1)C(C)Cc1ccc(OC)cc1 (stereo not drawn),outcome,[1],inactive
CCCCCCCCCCCCCCCCOP(=O)([O-])OCC[N+](C)(C)C,Potency,[2],inactive
same,outcome,[1],inactive
CCN(CC)CCOC(=O)C(c1ccccc1)C1CCCCC1 (stereo not drawn),outcome,[1],inactive
CCCCOc1ccc(C(=O)CCN2CCCCC2)cc1,Potency,[3],2.51 µM (active)
same,Potency,[4],inactive
same,Potency,[5],5.01 µM (active)
same,outcome,[1],inactive
COc1ccc(OC)c(C(O)CNC(=O)CN)c1 (stereo not drawn),outcome,[1],inactive
Cc1ccc(C(=O)C(C)CN2CCCCC2)cc1 (stereo not drawn),Potency,[2],inactive
same,outcome,[1],inactive
COc1c2occc2c(OC)c2c(=O)cc(C)oc12,Potency,[4],inactive
same,outcome,[1],inactive
CC(C)(C)CC(C)(C)c1ccc(O)c(Cc2ccc(Cl)cc2Cl)c1,outcome,[1],inactive
C[C@@H]1CN(CCCn2c3ccccc3c3ccccc32)C[C@H](C)N1,Potency,[6],3.16 µM (active)
CC(=O)Nc1c(I)cc(I)c(C(=O)O)c1I,Potency,[2],inactive
same,outcome,[1],inactive
C/C=C(/C(=C/C)c1ccc(O)cc1)c1ccc(O)cc1,outcome,[1],inactive
CCOc1ccc(Cc2nccc3cc(OCC)c(OCC)cc23)cc1OCC,Potency,[3],3.98 µM (active)
same,Potency,[4],inactive
same,outcome,[1],inactive
CC(Cc1cccc(C(F)(F)F)c1)NCCOC(=O)c1ccccc1 (stereo not drawn),Potency,[4],inactive
same,outcome,[1],inactive
CCCCc1nc(Cl)c(CO)n1Cc1ccc(-c2ccccc2-c2nn[nH]n2)cc1,Potency,[4],inactive
same,outcome,[1],inactive
CCN1CCN(c2cc3c(cc2F)c(=O)c(C(=O)O)cn3C2CC2)CC1,Potency,[2],inactive
same,outcome,[1],inactive
COc1ccc(C2C(=O)c3ccccc3C2=O)cc1,Potency,[2],inactive
same,outcome,[1],inactive
CC(CCc1ccccc1)NCC(O)c1ccc(O)c(C(N)=O)c1 (stereo not drawn),Potency,[2],inactive
same,outcome,[1],inactive
CCCC(=O)Nc1ccc(OCC(O)CNC(C)C)c(C(C)=O)c1 (stereo not drawn),outcome,[1],inactive
Cc1c(C(N)=O)cc([N+](=O)[O-])cc1[N+](=O)[O-],Potency,[2],inactive
same,outcome,[1],inactive
Oc1ccc(Cl)c2cccnc12,Potency,[2],inactive
same,outcome,[1],inactive
COc1cc(OC)cc(OC)c1,Potency,[2],inactive
same,outcome,[1],inactive
Cc1cccc(C)c1NC(=O)CN1CCN(CCCC(c2ccc(F)cc2)c2ccc(F)cc2)CC1,Potency,[2],inactive
same,Potency,[5],5.01 µM (active)
O=C(OCC(O)CO)c1ccccc1Nc1ccnc2cc(Cl)ccc12 (stereo not drawn),Potency,[4],inactive
same,outcome,[1],inactive
CC(C)(CO)[C@@H](O)C(=O)NCCCO,Potency,[2],inactive
CCCCOc1cc(C(=O)NCCN(CC)CC)c2ccccc2n1,Potency,[2],inactive
same,outcome,[1],inactive
CNCC[C@@H](Oc1ccccc1C)c1ccccc1,Potency,[4],inactive
CCCCC(CC)CN=C(N)NC(N)=NCCCCCCN=C(N)NC(N)=NCC(CC)CCCC (stereo not drawn),outcome,[1],inactive
